According to PubChem BioAssay (EPA / NIEHS):
Results filed as inconclusive are left out. The source made the active and inactive calls. How the source made its calls, unless noted: active means hit-call score of the fitted dose curve at least 0.9, where 1 is the maximum; inactive means score below 0.9.

Key:
[1] = read-out: matrix metalloproteinase-3 (MMP3), MMP3 (gene 4314); experiment: LTEA_HepaRG_MMP3: Life Technologies and Expression Analysis (LTEA) Assay for matrix metalloproteinase-3 (MMP3) using HepaRG (AID 2283519); conditions: mRNA level, 48 h; actives raise or lower the signal
Summary of the method: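 Differentiated human HepaRG cells, plated 48 h on collagen I, were exposed in duplicate for 48 h in serum-free induction medium to eight half-log concentrations up to 100 uM in 0.5% DMSO. MMP3 mRNA was quantified by TaqMan qRT-PCR, normalised to ACTB, GAPDH and POLR2A.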

[2] = read-out: Paternally Expressed 10 (PEG10), PEG10 (gene 23089); experiment: LTEA_HepaRG_PEG10: Life Technologies and Expression Analysis (LTEA) Assay for Paternally Expressed 10 (PEG10) using HepaRG (AID 2283520); conditions: mRNA level, 48 h; actives raise or lower the signal;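 on AC50: PEG10 transcript by qRT-PCR normalised to ACTB GAPDH and POLR2A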
Summary of the method: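 Chemicals tested on HepaRG cells for 48 h, highest concentration 100 uM. PEG10 expression assessed by qRT-PCR relative to DMSO control.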

[3] = read-out: Protein phosphatase 2A (PPP2R4), PTPA (gene 5524); experiment: LTEA_HepaRG_PPP2R4: Life Technologies and Expression Analysis (LTEA) Assay for Protein phosphatase 2A (PPP2R4) using HepaRG (AID 2283522); conditions: mRNA level, 48 h; actives raise or lower the signal
Summary of the method: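 Gene-expression endpoint in HepaRG hepatic cells: 48 h treatment across eight half-log concentrations up to 100 uM in 0.5% DMSO. PPP2R4 mRNA by qRT-PCR, normalized to three endogenous control genes.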

[4] = read-out: Phosphatase and tensin (PTEN), PTEN (gene 5728); experiment: LTEA_HepaRG_PTEN: Life Technologies and Expression Analysis (LTEA) Assay for Phosphatase and tensin (PTEN) using HepaRG (AID 2283523); conditions: mRNA level, 48 h; actives raise or lower the signal
Summary of the method: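 Differentiated human HepaRG cells, plated 48 h then switched to serum-free induction medium, were exposed in duplicate for 48 h to eight half-log concentrations up to 100 uM in 0.5% DMSO. PTEN mRNA measured by TaqMan qRT-PCR, normalized to ACTB/GAPDH/POLR2A, bidirectional fit versus DMSO.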

[5] = read-out: solute carrier (SLC22A1), SLC22A1 (gene 6580); experiment: LTEA_HepaRG_SLC22A1: Life Technologies and Expression Analysis (LTEA) Assay for solute carrier (SLC22A1) using HepaRG (AID 2283524); conditions: mRNA level, 48 h; actives raise or lower the signal
Summary of the method: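 Human HepaRG cells were plated 48 h, switched to serum-free induction medium, then exposed in duplicate for 48 h to 8-point half-log series from 100 uM in 0.5% DMSO. SLC22A1 mRNA measured by qRT-PCR, normalized to ACTB/GAPDH/POLR2A, fitted bidirectionally versus DMSO.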

[6] = read-out: Pyruvate Dehydrogenase Kinase 4 (PDK4), PDK4 (gene 5166); experiment: LTEA_HepaRG_PDK4: Life Technologies and Expression Analysis (LTEA) Assay for Pyruvate Dehydrogenase Kinase 4 (PDK4) using HepaRG (AID 2283525); conditions: mRNA level, 48 h; actives raise or lower the signal
Summary of the method: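 Differentiated human HepaRG cells, pre-cultured 48 h, were exposed in duplicate for 48 h in serum-free induction medium to eight half-log concentrations up to 100 uM in 0.5% DMSO. PDK4 mRNA was quantified by qRT-PCR, normalized to ACTB, GAPDH and POLR2A, bidirectional fitting versus DMSO.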

[7] = read-out: succinate dehydrogenase complex iron sulfur subunit B (SDHB), SDHB (gene 6390); experiment: LTEA_HepaRG_SDHB: Life Technologies and Expression Analysis (LTEA) Assay for succinate dehydrogenase complex iron sulfur subunit B (SDHB) using HepaRG (AID 2283528); conditions: mRNA level, 48 h; actives raise or lower the signal
Summary of the method: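 SDHB transcript level read by TaqMan qRT-PCR, housekeeping-normalised (ACTB, GAPDH, POLR2A), after 48 h chemical treatment of plated HepaRG cells; eight concentrations top 100 uM, half-log steps, 0.5% DMSO, duplicates; fitted both directions against DMSO.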

[8] = read-out: Signal transducer and activator of transcription 3 (Homo sapiens) (UniProt P40763); experiment: LTEA_HepaRG_STAT3: Life Technologies and Expression Analysis (LTEA) Assay for Signal transducer and activator of transcription (STAT3) using HepaRG (AID 2283529); conditions: mRNA level, 48 h; actives raise or lower the signal
Summary of the method: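 Differentiated human HepaRG cells in serum-free induction medium were exposed in duplicate for 48 h to eight half-log concentrations up to 100 uM in 0.5% DMSO. STAT3 mRNA was quantified by TaqMan qRT-PCR, normalized to ACTB, GAPDH and POLR2A, and fitted bidirectionally against DMSO.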

[9] = read-out: solute carrier (SLCO1B1), SLCO1B1 (gene 10599); experiment: LTEA_HepaRG_SLCO1B1: Life Technologies and Expression Analysis (LTEA) Assay for solute carrier (SLCO1B1) using HepaRG (AID 2283530); conditions: mRNA level, 48 h; actives raise or lower the signal
Summary of the method: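 Human HepaRG cultures treated for 48 h with an eight-concentration half-log series topping at 100 uM; SLCO1B1 measured by qRT-PCR and fitted bidirectionally relative to DMSO.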

[10] = read-out: sulfotransferase 2A1 (SULT2A1), SULT2A1 (gene 6822); experiment: LTEA_HepaRG_SULT2A1: Life Technologies and Expression Analysis (LTEA) Assay for sulfotransferase 2A1 (SULT2A1) using HepaRG (AID 2283531); conditions: mRNA level, 48 h; actives raise or lower the signal
Summary of the method: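 Gene-expression endpoint in a human liver cell line: SULT2A1 mRNA change after 48 h chemical treatment, curves fitted in both directions relative to 0.5% DMSO vehicle. Concentrations spanned eight half-log steps from 100 uM.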

[11] = read-out: Transforming Growth Factor (TGFA), TGFA (gene 7039); experiment: LTEA_HepaRG_TGFA: Life Technologies and Expression Analysis (LTEA) Assay for Transforming Growth Factor (TGFA) using HepaRG (AID 2283532); conditions: mRNA level, 48 h; actives raise or lower the signal
Summary of the method: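 Differentiated human HepaRG cells, plated 48 h then switched to serum-free induction medium, were exposed in duplicate for 48 h to 8-point half-log series from 100 uM in 0.5% DMSO. TGFA mRNA measured by qRT-PCR, normalized to ACTB/GAPDH/POLR2A, bidirectional fit versus DMSO.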

[12] = read-out: Transforming Growth Factor (TGFB1), TGFB1 (gene 7040); experiment: LTEA_HepaRG_TGFB1: Life Technologies and Expression Analysis (LTEA) Assay for Transforming Growth Factor (TGFB1) Transporter using HepaRG (AID 2283533); conditions: mRNA level, 48 h; actives raise or lower the signal
Summary of the method: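 Eight-point concentration-response (max 100 uM, half-log) in HepaRG under serum-free induction conditions, 48 h. TGFB1 mRNA by qRT-PCR, housekeeping-normalized.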

[13] = read-out: TIMP1, TIMP1 (gene 7076); experiment: LTEA_HepaRG_TIMP1: Life Technologies and Expression Analysis (LTEA) Assay for TIMP1 using HepaRG (AID 2283534); conditions: mRNA level, 48 h; actives raise or lower the signal;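 further: TaqMan qRT-PCR signal normalized to ACTB GAPDH and POLR2A housekeeping genes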
Summary of the method: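 TIMP1 induction or repression in HepaRG cells after 48 h chemical exposure (eight concentrations, highest 100 uM), assessed by normalized qRT-PCR with bidirectional fitting to DMSO controls.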

[14] = read-out: Tumor necrosis factor receptor 1 (TNFRSF1A), TNFRSF1A (gene 7132); experiment: LTEA_HepaRG_TNFRSF1A: Life Technologies and Expression Analysis (LTEA) Assay for Tumor necrosis factor receptor 1 (TNFRSF1A) using HepaRG (AID 2283535); conditions: mRNA level, 48 h; actives raise or lower the signal
Summary of the method: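 Assay uses 48 h chemical treatment of differentiated HepaRG monolayers, tested in duplicate at eight concentrations from 100 uM downward in 0.5% DMSO. mRNA is normalized to ACTB, GAPDH and POLR2A, with induction or suppression fitted relative to vehicle.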

[15] = read-out: Thyroid Hormone Responsive (THRSP), THRSP (gene 7069); experiment: LTEA_HepaRG_THRSP: Life Technologies and Expression Analysis (LTEA) Assay for Thyroid Hormone Responsive (THRSP) using HepaRG (AID 2283536); conditions: mRNA level, 48 h; actives raise or lower the signal
Summary of the method: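 Differentiated human HepaRG cells were exposed in duplicate for 48 h in serum-free induction medium to eight concentrations (top 100 uM, half-log steps, 0.5% DMSO). Expression was quantified by TaqMan qRT-PCR, normalized to ACTB, GAPDH and POLR2A, with bidirectional fitting against DMSO.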

[16] = read-out: UDP glucuronosyltransferase (UGT1A6), UGT1A6 (gene 54578); experiment: LTEA_HepaRG_UGT1A6: Life Technologies and Expression Analysis (LTEA) Assay for UDP glucuronosyltransferase (UGT1A6) using HepaRG (AID 2283539); conditions: mRNA level, 48 h; actives raise or lower the signal
Summary of the method: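 Measures mRNA change in HepaRG hepatic cells exposed 48 h to chemicals (eight-point, maximum 100 uM, 0.5% DMSO vehicle) in serum-free induction medium. Expression normalized to endogenous controls; DMSO served as negative control and baseline.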

[17] = read-out: X-box binding protein 1 (XBP1), XBP1 (gene 7494); experiment: LTEA_HepaRG_XBP1: Life Technologies and Expression Analysis (LTEA) Assay for X-box binding protein 1 (XBP1) using HepaRG (AID 2283540); conditions: mRNA level, 48 h; actives raise or lower the signal
Summary of the method: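 Eight concentrations (half-log, highest 100 uM, 0.5% DMSO) tested in duplicate on HepaRG cells over 48 h in serum-free induction medium; qRT-PCR of XBP1 normalised to ACTB, GAPDH, POLR2A.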

[18] = LTEA_HepaRG_LDH_cytotoxicity: Cytotoxicity Assessment in the Life Technologies and Expression Analysis (LTEA) Assay (AID 2283563; active means hit-call score of the fitted dose curve at least 0.9, where 1 is the maximum)
Summary of the method: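 Spent-medium LDH after 48 h chemical exposure of HepaRG cells in serum-free induction medium; eight concentrations, half-log dilutions from 100 uM, duplicate wells, fitted upward relative to 0.5% DMSO.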

[19] = ATG_XTT_Cytotoxicity: Cytotoxicity Assessment in the Attagene TRANS-FACTORIAL HepG2 Assay (AID 2283584; active means hit-call score of the fitted dose curve at least 0.9, where 1 is the maximum)
Summary of the method: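 24 h chemical exposure of reporter-transfected HepG2; XTT signal loss vs DMSO indicates cytotoxicity.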

[20] = read-out: Nuclear factor NF-kappa-B p105 subunit (Homo sapiens) (UniProt P19838); experiment: LTEA_HepaRG_NFKB1: Life Technologies and Expression Analysis (LTEA) Assay for Nuclear Factor Kappa B Subunit 1 (NFKB1) using HepaRG (AID 2283521); conditions: mRNA level, 48 h; actives raise or lower the signal
Summary of the method: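 NFKB1 transcript was measured by TaqMan qRT-PCR on Fluidigm arrays, normalised to three housekeeping genes and fitted in both directions against 0.5% DMSO. HepaRG cells were dosed in duplicate for 48 h in serum-free induction medium, eight half-log steps from 100 uM.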

Measured: AC50

Sequence of Signal transducer and activator of transcription 3 (Homo sapiens) (P40763 whole entry, looked up): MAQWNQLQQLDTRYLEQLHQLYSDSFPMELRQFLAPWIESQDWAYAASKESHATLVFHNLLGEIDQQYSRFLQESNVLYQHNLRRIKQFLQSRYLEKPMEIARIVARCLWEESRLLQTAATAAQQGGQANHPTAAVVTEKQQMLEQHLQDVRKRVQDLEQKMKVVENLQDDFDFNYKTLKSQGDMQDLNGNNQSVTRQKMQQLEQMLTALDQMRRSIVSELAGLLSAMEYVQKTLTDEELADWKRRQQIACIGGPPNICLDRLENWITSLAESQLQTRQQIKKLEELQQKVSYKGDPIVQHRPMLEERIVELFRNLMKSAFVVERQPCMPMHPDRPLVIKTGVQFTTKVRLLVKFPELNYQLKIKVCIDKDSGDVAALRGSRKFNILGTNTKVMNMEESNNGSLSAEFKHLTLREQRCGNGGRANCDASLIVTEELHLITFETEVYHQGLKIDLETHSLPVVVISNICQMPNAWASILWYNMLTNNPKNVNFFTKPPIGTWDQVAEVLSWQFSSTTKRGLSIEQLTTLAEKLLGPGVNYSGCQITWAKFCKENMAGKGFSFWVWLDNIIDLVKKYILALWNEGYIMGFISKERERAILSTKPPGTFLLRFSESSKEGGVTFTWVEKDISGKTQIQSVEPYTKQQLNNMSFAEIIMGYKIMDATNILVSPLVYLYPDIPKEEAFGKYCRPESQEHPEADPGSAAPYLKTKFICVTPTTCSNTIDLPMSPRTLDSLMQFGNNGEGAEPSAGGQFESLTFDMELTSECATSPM
Sequence of Nuclear factor NF-kappa-B p105 subunit (Homo sapiens) (P19838 whole entry, looked up): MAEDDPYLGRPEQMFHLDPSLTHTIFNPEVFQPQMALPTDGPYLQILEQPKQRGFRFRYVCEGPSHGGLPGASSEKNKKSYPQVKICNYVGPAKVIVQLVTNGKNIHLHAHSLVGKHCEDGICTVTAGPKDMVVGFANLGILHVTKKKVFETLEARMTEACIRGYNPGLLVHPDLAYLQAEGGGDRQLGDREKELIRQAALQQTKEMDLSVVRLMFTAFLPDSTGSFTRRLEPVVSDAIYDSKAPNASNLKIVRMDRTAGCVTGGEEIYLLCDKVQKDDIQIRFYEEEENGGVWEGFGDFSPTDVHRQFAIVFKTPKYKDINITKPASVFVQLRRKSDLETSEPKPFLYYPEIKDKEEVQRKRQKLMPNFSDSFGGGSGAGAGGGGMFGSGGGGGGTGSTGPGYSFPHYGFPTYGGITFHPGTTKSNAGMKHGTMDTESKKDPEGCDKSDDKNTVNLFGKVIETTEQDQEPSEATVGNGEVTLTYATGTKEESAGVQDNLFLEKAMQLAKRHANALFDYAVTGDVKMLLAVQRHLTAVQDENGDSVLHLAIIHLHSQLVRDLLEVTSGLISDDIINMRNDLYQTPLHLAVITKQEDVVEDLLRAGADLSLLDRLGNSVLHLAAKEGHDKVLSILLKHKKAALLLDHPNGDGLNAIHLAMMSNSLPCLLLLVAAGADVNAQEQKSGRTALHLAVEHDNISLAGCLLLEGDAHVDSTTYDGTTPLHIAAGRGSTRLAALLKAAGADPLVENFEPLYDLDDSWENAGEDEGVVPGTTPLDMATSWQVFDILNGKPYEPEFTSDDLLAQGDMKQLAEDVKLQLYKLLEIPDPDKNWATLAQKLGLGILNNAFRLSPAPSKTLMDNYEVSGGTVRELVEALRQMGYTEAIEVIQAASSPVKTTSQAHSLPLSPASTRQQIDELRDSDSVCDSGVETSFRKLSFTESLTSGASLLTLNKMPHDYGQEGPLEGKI

CCC(=O)C(CC(C)N(C)C)(c1ccccc1)c1ccccc1 (stereo not drawn)
active: [2] 26.3 µM | [15] 17.8 µM
not listed: [20]
inactive: all other assays above

Oc1cccc2cccnc12
not listed: [20]
inactive: all other assays above

NC(=O)O
inactive: all assays above

CC(C)(OO)c1ccccc1
inactive: all assays above
